Assay results taken from PubChem BioAssay (NCI).
The panel holds about 79,000 compounds, 15% with a hit somewhere; the sample as a whole holds those more often. A number with no mark means an inactive call. The source made the active and inactive calls. Cut-off read from the data, not from the text of the source: active = growth inhibition above about 70%; inactive = the rest.

Legend:
[1] = NCI Yeast Anticancer Drug Screen. Data for the rad50 strain (AID 155);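 note: 0% = growth of vehicle-only cultures of the same strain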; conditions: S. cerevisiae rad50 strain growth inhibition; at 50.0 µM; hits give high values
How it was run: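 Compounds were tested on a yeast strain with an engineered DNA damage repair alteration; the reported value is growth inhibition normalised to vehicle treatment.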

[2] = NCI Yeast Anticancer Drug Screen. Data for the mec2-1 strain (AID 157); conditions: S. cerevisiae mec2-1 strain, at 50.0 µM, hits give high values
How it was run: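 mec2-1 yeast strain, carrying an alteration in DNA damage repair or cell cycle control, was exposed to compounds; growth inhibition was measured relative to vehicle-treated controls.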

[3] = NCI Yeast Anticancer Drug Screen. Data for the sgs1 mgt1 strain (AID 161);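 note: 0% = growth of cultures given vehicle only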; conditions: S. cerevisiae sgs1 mgt1 strain, at 50.0 µM, hits give high values
How it was run: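 Growth of a repair-deficient yeast mutant was monitored after compound treatment and expressed as inhibition relative to vehicle-treated cultures.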

[4] = NCI Yeast Anticancer Drug Screen. Data for the cln2 rad14 strain (AID 165);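 note: 0% = growth equal to vehicle treated cultures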; conditions: S. cerevisiae cln2 rad14 strain, at 50.0 µM, hits give high values
How it was run: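 Yeast carrying cln2 and rad14 alterations (cell cycle control and DNA damage repair) were exposed to compounds. Growth inhibition was measured against vehicle-treated controls.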

[5] = NCI Yeast Anticancer Drug Screen. Data for the bub3 strain (AID 167); conditions: S. cerevisiae bub3 mutant strain, at 50.0 µM, hits give high values
How it was run: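 Growth of a checkpoint-deficient yeast mutant is measured after compound exposure. Values represent inhibition relative to vehicle.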

[6] = NCI Yeast Anticancer Drug Screen. Data for the mlh1 rad18 strain (AID 175); conditions: S. cerevisiae mlh1 rad18 strain growth inhibition; at 50.0 µM; hits give high values
How it was run: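 Growth inhibition of the yeast strain was measured after compound exposure and expressed relative to vehicle-treated controls. The strain carries defined defects in DNA damage repair.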

Row | SMILES | growth inhibition [1] | growth inhibition [2] | growth inhibition [3] | growth inhibition [4] | growth inhibition [5] | growth inhibition [6]
1 | Cc1ccc(OCc2ccccc2)n[n+]1[O-] | -20.6% | -16.8% | -10.8% | -9.85% | -9.7% | -3%
2 | C1CSC(Sc2nc(SC3=NCCS3)nc(SC3=NCCS3)n2)=N1 | -22% | -10.7% | -10% | -30.3% | -31.2% | -26.4%
3 | COC(=O)c1nc(N)nc(C(=O)OC)c1C(=O)c1ccncc1 | -12.2% | -19.9% | 0.1% | -16.1% | -24.9% | -4.45%
4 | N#Cc1ccccc1OCCCCCCCCCCOc1ccccc1C#N | -2.8% | -4.15% | -19.6% | 31.4% | -1% | 3.8%
5 | O=C(c1cc2ccccc2s1)c1ccccc1Cc1cccc2ccccc12 | 33.8% | 7.25% | 31.2% | 21.2% | 5.45% | -0.75%
6 | CCC1(C2C=COC=C2)NC(=O)NC1=O (configuration not stated) | -14.1% | 3.8% | -8.35% | 6.45% | -4.75% | -2%
7 | Cc1ccc(N=Cc2cc(Br)ccc2O)cc1Cl | 98.6% (active) | 99% (active) | 99.1% (active) | 95% (active) | 98.7% (active) | 96.8% (active)
8 | CC(=O)N1Cc2ncnc(N)c2C1 | -12.3% | -8.9% | -20.7% | -10.6% | -2.35% | -10.4%
9 | CCOC(=O)C1=CC(=O)CC(C)(C)O1 | -2.6% | 7.55% | -1.65% | -5.75% | -0.8% | 1.95%
10 | COc1ccc(N(N=Nc2ccccc2)C(C)=O)cc1 | -2.05% | 2% | 30.9% | -4.75% | -16.7% | 11.9%
11 | Cc1c(C)c2cc(Br)ccc2[nH]c1=O | 18.9% | -6.2% | -10.2% | 6.45% | 6.7% | 2.45%
12 | O=C(OCc1ccccc1)c1ccccc1 | 18.9% | 3.05% | 10.8% | -13.3% | 28.1% | 51.9%
13 | O=C1CC2(CCCC2)C(=O)N1c1cccc([N+](=O)[O-])c1 | 10.8% | 5% | 17.4% | 11% | 11.7% | -4.85%
14 | O=C1CC(SC(=S)N2CCCCC2)C(=O)N1c1ccccc1 (configuration not stated) | -19.6% | 7.55% | -2.55% | -30.2% | 7.25% | 13.2%
15 | CC(C)N(C(=S)/N=C1/SC(C)S(=O)(=O)N1C)C(C)C (configuration not stated) | -4.95% | 13.6% | -5.95% | -4.5% | -10.8% | 5.45%
16 | COC1OC(COC(c2ccccc2)(c2ccccc2)c2ccccc2)C2SC12 (configuration not stated) | 23.9% | 10% | -1.05% | 14.2% | 4.8% | 17.6%
17 | O=C(O)C(=Cc1cccc2ccc3ccccc3c12)C(=O)O | -8.7% | -17.2% | -4.8% | -4.45% | -1.8% | -6.2%
18 | CCOc1cc(/C=N/NC(=O)N(c2ccccc2)c2ccccc2)ccc1O | 4.25% | -8.6% | 25.6% | 12.8% | 24.6% | 7.35%
19 | Oc1cccc(N=Cc2ccccc2O)c1 | 4.3% | -4.85% | 0.15% | -18.8% | -5.15% | 0.15%

Row | SMILES | growth inhibition [1] | growth inhibition [2] | growth inhibition [3] | growth inhibition [4] | growth inhibition [5] | growth inhibition [6]
20 | CC(C)(C)NC(=O)Nc1nccs1 | 7.8% | -7.9% | -6.2% | -86.5% | -3.9% | 9.85%
21 | CN(C)C(=N)N=C(N)N | -23.2% | -30.1% | -27.6% | -1.8% | -42.9% | -21.1%
22 | CC(C)C1(C(C)C)OCC(CO)O1 (configuration not stated) | 9.55% | -7.75% | -7.85% | -60.2% | 16.4% | -9.3%
23 | CC(=O)c1cc(C(C)=O)c2cc(C)cc(O)c2c1O | 15.7% | -13.9% | 8.45% | 1.9% | 13.9% | -9.7%
24 | Nc1nc(N)nc(-c2cc(Br)ccc2N)n1 | 51.6% | -0.3% | 12.4% | 19.1% | 30.4% | 7.5%
25 | COC(=O)c1ccc(N=Nc2ncc(CC(NC(C)=O)C(=O)OC)[nH]2)cc1 (configuration not stated) | -16.9% | -46.9% | 20.9% | -34.5% | 4.2% | -13.4%
26 | CCOc1ccc(N=Nc2c(O)n(-c3ccc(Br)cc3)c(=S)n(-c3ccc(OC)cc3)c2=O)cc1 | 28.8% | -8.7% | -9.1% | -24.4% | 1.35% | 2.3%
27 | CCCCCCC(C)CC1=C(O)c2ccccc2C(=O)C1=O (configuration not stated) | -18.5% | 7.55% | -1.9% | -38.4% | 13.6% | 5.25%
28 | CC(C)(C)c1cc(C[N+](C)(C)[O-])c(O)c(-c2ccccc2)c1 | -0.65% | -26.2% | 2.05% | -19.2% | 6.35% | -13.6%
29 | O=C(O)/C=C/C(=O)Nc1ccccc1NC(=O)/C=C/C(=O)O | 15.2% | 16.2% | 31.2% | 27.8% | 19.9% | -1.9%
30 | CN(CCN(C)C(=O)CCOS(C)(=O)=O)C(=O)CCOS(C)(=O)=O | -3.95% | -3.05% | -18.4% | 0% | -25.6% | -51.5%
31 | O=c1nc(NCC23CC4CC(CC(C4)C2)C3)ccn1C1OC(CO)C(O)C1O (configuration not stated) | 21.8% | -0.95% | -8.1% | 16.6% | -4.95% | -6.5%
32 | CC(C)(C)CC(C)(C)N1CNC(=S)NC1 | 19% | -1.95% | 18.3% | 10.8% | 21.8% | 16.8%
33 | O=C1CCCCCCCCCCC1Cc1cc(O)c(CC2CCCCCCCCCCC2=O)cc1O (configuration not stated) | -1.2% | 3% | -5.95% | -12.9% | -5.8% | -12.8%
34 | CSc1sc2ccc(S(=O)(=O)O)cc2[n+]1C | 24.1% | -6.7% | 15.7% | -4.4% | -1.85% | 9.8%
35 | O=C(O)CCC(=O)Oc1ccc(O)c2c1CCCC2=O | -6.95% | 1.65% | -0.95% | -17.8% | -1.3% | -9.15%
36 | O=C(O)Cc1cc(=O)[nH]n(-c2ccccc2)c1=O | 14.2% | 8.6% | -1.3% | 10% | -4.65% | 13.8%
37 | Cc1cc(OC(=O)Nc2cccc(Cl)c2C)ccc1[N+](=O)[O-] | 1.35% | 53.4% | 25.6% | 3.95% | 48.9% | 1.7%
